# Results filed as inconclusive are left out. The source made the active and inactive calls. The calls were made as follows: active = hit-call score of the fitted dose curve at least 0.9, where 1 is the maximum; inconclusive = response in the unintended direction; inactive = score below 0.9.
# How the values were obtained:
# [1] = molecular target: Estrogen receptor (Homo sapiens) + Estrogen receptor beta (Homo sapiens) (UniProt P03372+Q92731); assay: OT_ER_ERaERb_1440: Odyssey Thera (OT) 24-hour HEK293T Protein-Complementation Assay for Estrogen Receptor-alpha/-beta Homodimer (AID 2283356);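 also: heteromer of ER alpha and ER beta binding domains; hits raise reporter fluorescence and both agonists and antagonists give an increase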
# Sequence of Estrogen receptor (Homo sapiens) + Estrogen receptor beta (Homo sapiens) (P03372 whole entry, looked up, the tested form may be a part): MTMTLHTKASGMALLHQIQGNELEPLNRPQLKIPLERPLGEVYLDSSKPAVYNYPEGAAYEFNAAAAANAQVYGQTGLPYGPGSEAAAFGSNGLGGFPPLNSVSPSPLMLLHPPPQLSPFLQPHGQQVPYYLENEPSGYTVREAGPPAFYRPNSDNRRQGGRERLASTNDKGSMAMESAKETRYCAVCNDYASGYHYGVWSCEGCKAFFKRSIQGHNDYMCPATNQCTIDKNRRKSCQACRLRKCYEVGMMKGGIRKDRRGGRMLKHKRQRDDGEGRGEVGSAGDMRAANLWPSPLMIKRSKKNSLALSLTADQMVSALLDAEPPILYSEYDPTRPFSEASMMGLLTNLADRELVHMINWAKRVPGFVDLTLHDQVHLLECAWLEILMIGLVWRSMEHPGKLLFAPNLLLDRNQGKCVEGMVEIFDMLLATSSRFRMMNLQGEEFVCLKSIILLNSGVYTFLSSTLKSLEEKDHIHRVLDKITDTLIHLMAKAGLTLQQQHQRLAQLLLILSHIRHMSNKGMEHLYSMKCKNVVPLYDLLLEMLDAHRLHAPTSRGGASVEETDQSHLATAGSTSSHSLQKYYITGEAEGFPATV
# Sequence of Estrogen receptor (Homo sapiens) + Estrogen receptor beta (Homo sapiens) (Q92731 whole entry, looked up, the tested form may be a part): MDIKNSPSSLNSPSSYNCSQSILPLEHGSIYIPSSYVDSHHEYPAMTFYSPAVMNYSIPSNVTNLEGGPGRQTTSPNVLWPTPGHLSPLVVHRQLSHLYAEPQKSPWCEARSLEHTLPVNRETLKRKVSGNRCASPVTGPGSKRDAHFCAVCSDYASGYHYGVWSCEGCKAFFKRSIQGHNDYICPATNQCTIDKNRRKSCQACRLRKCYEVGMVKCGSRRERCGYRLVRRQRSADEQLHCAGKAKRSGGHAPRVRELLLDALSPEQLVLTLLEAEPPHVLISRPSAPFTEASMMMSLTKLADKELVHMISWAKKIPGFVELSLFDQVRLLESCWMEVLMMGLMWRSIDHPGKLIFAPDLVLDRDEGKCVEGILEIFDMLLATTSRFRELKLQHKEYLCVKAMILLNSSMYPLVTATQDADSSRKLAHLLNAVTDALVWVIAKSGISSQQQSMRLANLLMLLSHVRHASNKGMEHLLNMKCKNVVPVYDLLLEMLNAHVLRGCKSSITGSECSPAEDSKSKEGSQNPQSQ
# Summary of the method: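 Heterodimerisation of ERα (aa 310-547) and ERβ (aa 263-489) ligand binding domains was tracked as fluorescence gain in stably transfected HEK293T cells following 24 h dosing, normalised to DMSO controls.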
# [2] = molecular target: Estrogen receptor beta (Homo sapiens) (UniProt Q92731); assay: OT_ER_ERbERb_0480: Odyssey Thera (OT) 8-hour HEK293T Protein-Complementation Assay for Estrogen Receptor-beta/-beta Homodimer (AID 2283357);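 also: active means signal gain over DMSO baseline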
# Sequence of Estrogen receptor beta (Homo sapiens) (Q92731 whole entry, looked up, the tested form may be a part): as above
# Summary of the method: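 Cells (HEK293T, stable ER-beta LBD PCA pair) are treated 8 hours, fixed and Draq5-stained; signal is fluorescence intensity increase relative to vehicle, fitted in the gain direction.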
# [3] = molecular target: mouse Estrogen Receptor alpha (Era), Esr1 (gene 13982) (UniProt P19785); assay: NVS_NR_mERa: NovaScreen (NVS) Nuclear Receptor Binding Assay for mouse Estrogen Receptor alpha (Era) (AID 2283378);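 also: hit means loss of bound radioligand signal relative to DMSO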
# Sequence of mouse Estrogen Receptor alpha (Era), Esr1 (gene 13982) (P19785 whole entry, looked up): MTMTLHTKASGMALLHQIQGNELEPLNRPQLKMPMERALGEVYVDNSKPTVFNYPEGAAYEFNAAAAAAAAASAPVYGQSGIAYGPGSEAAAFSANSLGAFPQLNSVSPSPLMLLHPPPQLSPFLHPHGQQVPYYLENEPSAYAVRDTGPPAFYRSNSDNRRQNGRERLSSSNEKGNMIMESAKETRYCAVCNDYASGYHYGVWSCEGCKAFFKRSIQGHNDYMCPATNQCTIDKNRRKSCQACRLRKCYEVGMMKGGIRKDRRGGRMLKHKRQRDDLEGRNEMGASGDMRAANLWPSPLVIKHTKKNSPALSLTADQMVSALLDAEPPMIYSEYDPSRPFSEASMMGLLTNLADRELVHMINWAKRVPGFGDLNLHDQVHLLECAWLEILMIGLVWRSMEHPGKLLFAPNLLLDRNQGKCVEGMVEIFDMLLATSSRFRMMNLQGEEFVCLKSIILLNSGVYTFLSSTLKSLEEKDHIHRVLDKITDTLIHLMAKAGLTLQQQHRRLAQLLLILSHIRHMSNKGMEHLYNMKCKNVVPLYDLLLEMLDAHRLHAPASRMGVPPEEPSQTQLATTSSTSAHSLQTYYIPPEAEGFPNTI
# Summary of the method: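 Test chemicals competed against a specific radioligand for binding to cell-free mouse Era. Duplicate wells at 25 uM were read 18 hours later by filter-based radiodetection, with loss of signal against DMSO scored as activity.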
# [4] = molecular target: Nuclear receptor subfamily 1 group I member 2 (Homo sapiens) (UniProt O75469); assay: NVS_NR_hPXR: NovaScreen (NVS) Nuclear Receptor Binding Assay for human Pregnane X Receptor (PXR) (AID 2283365);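 also: a drop in FRET signal versus DMSO baseline means the compound binds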
# Sequence of Nuclear receptor subfamily 1 group I member 2 (Homo sapiens) (O75469 whole entry, looked up): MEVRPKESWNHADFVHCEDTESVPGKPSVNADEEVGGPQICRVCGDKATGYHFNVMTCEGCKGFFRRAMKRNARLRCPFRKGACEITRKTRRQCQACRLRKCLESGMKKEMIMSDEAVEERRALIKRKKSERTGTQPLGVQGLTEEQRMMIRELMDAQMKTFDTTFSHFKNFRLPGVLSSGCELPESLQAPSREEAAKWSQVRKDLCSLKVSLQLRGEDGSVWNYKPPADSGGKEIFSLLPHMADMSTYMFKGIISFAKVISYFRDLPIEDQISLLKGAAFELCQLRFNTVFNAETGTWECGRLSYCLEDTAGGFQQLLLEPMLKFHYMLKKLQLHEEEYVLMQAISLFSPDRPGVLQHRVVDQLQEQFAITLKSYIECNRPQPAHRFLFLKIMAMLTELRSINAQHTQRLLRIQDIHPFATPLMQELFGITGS
# Summary of the method: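 Binding was measured by time-resolved fluorescence resonance energy transfer after a 2 h exposure of extracted human PXR protein without cells. Compounds were first tested at 25 uM in duplicate, with concentration series for actives; DMSO defined baseline.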
# [5] = molecular target: Peroxisome proliferator-activated receptor gamma (Homo sapiens) (UniProt P37231); assay: NVS_NR_hPPARg: NovaScreen (NVS) Nuclear Receptor Binding Assay for human Peroxisome Proliferator-activated Receptor gamma (PPARg) (AID 2283370)
# Sequence of Peroxisome proliferator-activated receptor gamma (Homo sapiens) (P37231 whole entry, looked up): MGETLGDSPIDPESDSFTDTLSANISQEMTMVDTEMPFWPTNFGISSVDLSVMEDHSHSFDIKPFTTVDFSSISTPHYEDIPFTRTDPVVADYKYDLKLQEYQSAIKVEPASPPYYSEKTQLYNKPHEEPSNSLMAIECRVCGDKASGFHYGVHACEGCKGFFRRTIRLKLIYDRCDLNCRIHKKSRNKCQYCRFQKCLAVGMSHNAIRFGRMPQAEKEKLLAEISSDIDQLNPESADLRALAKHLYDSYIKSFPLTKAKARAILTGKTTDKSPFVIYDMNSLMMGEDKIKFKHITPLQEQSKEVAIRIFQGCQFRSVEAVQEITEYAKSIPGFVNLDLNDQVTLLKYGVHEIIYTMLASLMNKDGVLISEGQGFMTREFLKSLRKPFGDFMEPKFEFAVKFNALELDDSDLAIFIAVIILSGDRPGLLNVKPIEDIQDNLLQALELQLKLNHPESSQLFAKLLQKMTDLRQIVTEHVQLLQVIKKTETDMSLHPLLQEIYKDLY
# Summary of the method: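 Fluorescence polarization measures competitive binding to extracted PPARg in a cell-free format. Reading is taken at 2 h; activity is signal loss relative to DMSO. Screening at 25 uM in duplicate preceded confirmatory dose series.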
# [6] = molecular target: human Peroxisome Proliferator-activated Receptor alpha (PPARa), PPARA (gene 5465) (UniProt Q07869); assay: NVS_NR_hPPARa: NovaScreen (NVS) Nuclear Receptor Binding Assay for human Peroxisome Proliferator-activated Receptor alpha (PPARa) (AID 2283359);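 also: activity means loss of TR-FRET signal versus DMSO baseline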
# Sequence of human Peroxisome Proliferator-activated Receptor alpha (PPARa), PPARA (gene 5465) (Q07869 whole entry, looked up): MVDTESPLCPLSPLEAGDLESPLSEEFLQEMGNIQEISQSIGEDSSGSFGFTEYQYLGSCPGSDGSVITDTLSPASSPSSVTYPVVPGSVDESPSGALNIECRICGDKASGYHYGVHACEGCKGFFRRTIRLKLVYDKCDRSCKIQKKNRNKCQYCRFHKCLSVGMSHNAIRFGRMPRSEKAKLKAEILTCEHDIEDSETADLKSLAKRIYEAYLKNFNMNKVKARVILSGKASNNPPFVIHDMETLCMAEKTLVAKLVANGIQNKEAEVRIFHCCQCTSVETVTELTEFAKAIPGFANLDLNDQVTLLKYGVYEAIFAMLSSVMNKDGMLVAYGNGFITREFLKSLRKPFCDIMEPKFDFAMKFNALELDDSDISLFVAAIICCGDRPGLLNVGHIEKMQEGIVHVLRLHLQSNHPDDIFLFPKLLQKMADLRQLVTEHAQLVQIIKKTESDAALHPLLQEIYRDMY
# Summary of the method: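 Chemicals were first screened in duplicate at 25 uM, and active ones were retested across concentration series. Binding was monitored by TR-FRET one hour after dosing, with decreased signal against DMSO counted as activity.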
# [7] = molecular target: Glucocorticoid receptor (Homo sapiens) (UniProt P04150); assay: NVS_NR_hGR: NovaScreen (NVS) Nuclear Receptor Binding Assay for human Glucocorticoid Receptor (GR) (AID 2283363)
# Sequence of Glucocorticoid receptor (Homo sapiens) (P04150 whole entry, looked up): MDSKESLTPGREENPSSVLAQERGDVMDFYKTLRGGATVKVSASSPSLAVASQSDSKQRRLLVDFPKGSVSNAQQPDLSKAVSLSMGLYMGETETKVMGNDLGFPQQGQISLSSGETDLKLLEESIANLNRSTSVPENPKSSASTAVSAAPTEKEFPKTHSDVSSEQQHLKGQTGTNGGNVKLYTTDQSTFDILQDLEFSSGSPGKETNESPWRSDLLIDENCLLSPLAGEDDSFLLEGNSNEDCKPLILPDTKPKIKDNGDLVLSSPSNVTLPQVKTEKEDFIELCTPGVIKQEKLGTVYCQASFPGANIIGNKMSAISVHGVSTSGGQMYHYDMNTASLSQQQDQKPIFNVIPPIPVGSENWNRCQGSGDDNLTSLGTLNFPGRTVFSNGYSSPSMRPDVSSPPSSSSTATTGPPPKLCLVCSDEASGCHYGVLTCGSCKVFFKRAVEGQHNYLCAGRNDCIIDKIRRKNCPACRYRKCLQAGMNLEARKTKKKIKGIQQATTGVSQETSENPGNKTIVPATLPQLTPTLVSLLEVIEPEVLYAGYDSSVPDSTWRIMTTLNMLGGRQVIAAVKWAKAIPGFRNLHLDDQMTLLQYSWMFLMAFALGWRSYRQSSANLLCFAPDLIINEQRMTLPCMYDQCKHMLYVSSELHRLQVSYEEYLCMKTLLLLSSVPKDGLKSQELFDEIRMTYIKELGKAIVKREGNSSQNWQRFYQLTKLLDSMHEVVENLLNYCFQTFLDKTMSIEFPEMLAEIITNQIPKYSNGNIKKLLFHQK
# Summary of the method: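 Competitive displacement of a labelled ligand was measured on cell-free receptor preparations after 16 h exposure. Initial testing used 25 uM in duplicate with plate controls; confirmed actives went into concentration series.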
# [8] = molecular target: human Thyroid Receptor Alpha (TRa), THRA (gene 7067) (UniProt P10827); assay: NVS_NR_hTRa_Antagonist: NovaScreen (NVS) Nuclear Receptor Binding Assay for human Thyroid Receptor Alpha Antagonism (TRa) (AID 2283362)
# Sequence of human Thyroid Receptor Alpha (TRa), THRA (gene 7067) (P10827 whole entry, looked up): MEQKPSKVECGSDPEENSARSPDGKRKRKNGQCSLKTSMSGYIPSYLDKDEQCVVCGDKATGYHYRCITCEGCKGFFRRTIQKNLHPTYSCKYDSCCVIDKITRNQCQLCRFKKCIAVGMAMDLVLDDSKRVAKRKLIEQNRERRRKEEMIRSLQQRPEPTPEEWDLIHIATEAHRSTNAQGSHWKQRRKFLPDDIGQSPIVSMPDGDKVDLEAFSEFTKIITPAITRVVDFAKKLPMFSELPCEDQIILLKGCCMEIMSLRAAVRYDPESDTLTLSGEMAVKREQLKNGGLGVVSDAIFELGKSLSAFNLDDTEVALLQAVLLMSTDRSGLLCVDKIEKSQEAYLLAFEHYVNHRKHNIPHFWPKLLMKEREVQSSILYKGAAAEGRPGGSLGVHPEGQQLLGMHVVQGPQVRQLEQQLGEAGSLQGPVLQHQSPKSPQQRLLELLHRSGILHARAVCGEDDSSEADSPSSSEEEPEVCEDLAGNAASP
# Summary of the method: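 Chemicals were first screened in duplicate at 25 uM, then actives were retested in concentration series. Binding to the extracted receptor was measured 1 h after dosing by AlphaLISA chemiluminescence, with decreased signal versus DMSO scored as activity.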
smiles,measurement,setting,value
COc1ccccc1O,outcome,[1],inactive
same,outcome,[2],inactive
same,outcome,[3],inactive
CC(=O)OC/C=C(C)/C=C/C=C(C)/C=C/C1=C(C)CCCC1(C)C,outcome,[1],inactive
same,outcome,[2],inactive
same,AC50,[4],2.21 µM (active)
CCCCCC1CCC(=O)O1 (centres undefined),outcome,[1],inactive
same,outcome,[2],inactive
same,outcome,[4],inactive
same,outcome,[5],inactive
O=C(O)CS,outcome,[1],inactive
same,outcome,[2],inactive
same,outcome,[5],inactive
CN1CCc2cccc3c2[C@H]1Cc1ccc(O)c(O)c1-3,AC50,[1],4.59 µM (active)
same,outcome,[2],inactive
same,AC50,[6],0.279 µM (active)
same,outcome,[7],inactive
same,AC50,[4],0.26 µM (active)
same,outcome,[5],inactive
same,AC50,[3],0.309 µM (active)
CCCCCCCCCCCCN1CCOCC1,AC50,[1],68 µM (active)
same,outcome,[2],inactive
same,outcome,[8],inactive
same,outcome,[4],inactive
same,outcome,[5],inactive
CCC(C)(CCCC(C)C)OC(C)=O (centres undefined),outcome,[1],inactive
same,outcome,[2],inactive
same,outcome,[4],inactive
CCCCCCCCOS(=O)(=O)O,outcome,[1],inactive
same,outcome,[2],inactive
same,outcome,[5],inactive
CC(=O)Nc1cc(S(=O)(=O)O)cc2cc(S(=O)(=O)O)c(N=Nc3ccccc3)c(O)c12,outcome,[1],inactive
same,outcome,[2],inactive
same,AC50,[8],9.8 µM (active)
same,outcome,[5],inactive
O=S(=O)(O)c1cc(S(=O)(=O)O)c2c(N=Nc3ccccc3)c(O)ccc2c1,outcome,[1],inactive
same,outcome,[2],inactive
same,outcome,[8],inactive
Cc1cccc(O)c1,outcome,[1],inactive
same,outcome,[2],inactive
same,outcome,[3],inactive
CC(=O)c1ccc2ccccc2c1,AC50,[1],31.6 µM (active)
same,outcome,[2],inactive
same,outcome,[6],inactive
CCCCCCCCCOS(=O)(=O)O,outcome,[1],inactive
same,outcome,[2],inactive
same,AC50,[3],12.7 µM (active)
CCC(=O)OC(C)(C)C1CC=C(C)CC1 (centres undefined),outcome,[1],inactive
same,outcome,[2],inactive
CCc1cccc(O)c1,outcome,[1],inactive
same,outcome,[2],inactive
same,outcome,[3],inactive
CCCCCCCCCCCCS,outcome,[1],inactive
same,outcome,[2],inactive
same,outcome,[4],inactive
same,outcome,[5],inactive
C1CCCNCC1,outcome,[1],inactive
same,outcome,[2],inactive
same,outcome,[6],inactive
same,outcome,[5],inactive
CCCCC/C=C\C=C\C(=O)OCC,outcome,[1],inactive
same,outcome,[2],inactive
same,AC50,[4],9.24 µM (active)
CCNC(=S)NCC,outcome,[1],inactive
same,outcome,[2],inactive
same,outcome,[4],inactive
same,outcome,[3],inactive
CCC(C)C1CCCCC1=O (centres undefined),outcome,[1],inactive
same,outcome,[2],inactive
O=C(OCc1ccccc1)c1ccccc1O,AC50,[1],44.5 µM (active)
same,AC50,[2],54.6 µM (active)
CCCCN(CCCC)CCCCCCN(CCCC)CCCC,outcome,[1],inactive
same,outcome,[2],inactive
same,outcome,[6],inactive

# From PubChem BioAssay (EPA / NIEHS)
